In PubChem BioAssay (NCI):
This is part of a sample that, as a whole, favours compounds with a hit. Of some 79,000 tested, about 15% had one in any assay. The source made the active and inactive calls. Cut-off read from the data, not from the text of the source: active = growth inhibition above about 70%; inactive = the rest.

Experiments:
[1] = NCI Yeast Anticancer Drug Screen. Data for the rad52 strain (AID 147);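 note: 0% = growth of vehicle-treated control cultures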; details: S. cerevisiae rad52 mutant growth inhibition, hits give high values
Method in brief: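 Screen used a yeast mutant impaired in DNA repair. After compound exposure, growth was measured. Values reflect inhibition compared with vehicle-treated cells.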

[2] = NCI Yeast Anticancer Drug Screen. Data for the wt1 strain (AID 149);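 note: 0% = growth of vehicle-treated wt1 cultures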; details: S. cerevisiae wt1 strain (SPY 50644) growth inhibition, hits give high values
Method in brief: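 Each compound is tested on wt1 yeast and the loss of growth versus vehicle gives the inhibition value.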

[3] = NCI Yeast Anticancer Drug Screen. Data for the rad50EPP+ strain (AID 151);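 note: 0% = growth of vehicle-treated control cultures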; details: S. cerevisiae rad50 mutant strain, hits give high values
Method in brief: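 Exposing the rad50EPP+ strain to each compound, growth was compared with vehicle-only cultures to give inhibition.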

[4] = NCI Yeast Anticancer Drug Screen. Data for the mgt1 strain (AID 153); details: S. cerevisiae mgt1 mutant growth inhibition, hits give high values
Method in brief: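 Genetically defined yeast (mgt1) treated with compound; inhibition of growth expressed against vehicle-treated controls.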

[5] = NCI Yeast Anticancer Drug Screen. Data for the rad50 strain (AID 155);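 note: 0% = growth of vehicle-only cultures of the same strain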; details: S. cerevisiae rad50 strain growth inhibition, hits give high values
Method in brief: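 Vehicle-treated cultures provide the reference for the growth inhibition reported for compound-exposed, repair-deficient yeast.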

[6] = NCI Yeast Anticancer Drug Screen. Data for the mec2-1 strain (AID 157); details: S. cerevisiae mec2-1 strain, hits give high values
Method in brief: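 Readout is yeast growth inhibition, normalised to vehicle-treated controls, in the mec2-1 strain exposed to compound.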

[7] = NCI Yeast Anticancer Drug Screen. Data for the rad14 strain (AID 159);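 note: 0% = growth of vehicle-treated control cultures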; details: S. cerevisiae rad14 strain growth inhibition, hits give high values
Method in brief: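 Inhibition of growth is reported for a repair-deficient yeast mutant following compound treatment, calculated relative to cultures that received vehicle.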

[8] = NCI Yeast Anticancer Drug Screen. Data for the sgs1 mgt1 strain (AID 161);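 note: 0% = growth of cultures given vehicle only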; details: S. cerevisiae sgs1 mgt1 strain, hits give high values
Method in brief: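 Compounds are added to genetically altered yeast, and growth is compared with cultures given vehicle alone to give percent inhibition.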

[9] = NCI Yeast Anticancer Drug Screen. Data for the cln2 rad14 strain (AID 165);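 note: 0% = growth equal to vehicle treated cultures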; details: S. cerevisiae cln2 rad14 strain, hits give high values
Method in brief: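 Relative to vehicle controls, growth inhibition of compound-treated cln2 rad14 yeast was recorded.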

[10] = NCI Yeast Anticancer Drug Screen. Data for the bub3 strain (AID 167); details: S. cerevisiae bub3 mutant strain, hits give high values
Method in brief: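 Mutant yeast screening strain plus compound; vehicle-treated cultures serve as the 0% inhibition reference.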

[11] = NCI Yeast Anticancer Drug Screen. Data for the wt2 strain (AID 169); details: S. cerevisiae wt2 strain growth inhibition, hits give high values
Method in brief: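 Values express reduction in yeast growth under compound treatment, referenced to vehicle-treated cells.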

[12] = NCI Yeast Anticancer Drug Screen. Data for the mlh1 strain (AID 171);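 note: 0% = growth of vehicle-treated control cultures of the same strain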; details: S. cerevisiae mlh1 strain growth inhibition, hits give high values
Method in brief: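 Steps: expose the defined-mutant yeast strain to compound; expose a parallel culture to vehicle; measure growth; express compound effect as inhibition relative to the vehicle culture.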

[13] = NCI Yeast Anticancer Drug Screen. Data for the mlh1 rad18 strain (AID 175); details: S. cerevisiae mlh1 rad18 strain growth inhibition, hits give high values
Method in brief: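 Test agents were incubated with a yeast strain of defined genotype (DNA damage repair defect). Inhibition of growth was derived by comparison with vehicle-exposed cultures.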

[14] = NCI Yeast Anticancer Drug Screen. Data for the rad18 strain (AID 177); details: S. cerevisiae rad18 mutant growth inhibition, hits give high values
Method in brief: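 A genetically defined yeast mutant impaired in DNA damage repair was treated with test compounds, then its growth was measured against cultures receiving vehicle alone.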

[15] = NCI Yeast Anticancer Drug Screen. Data for the CLN2oe strain (AID 163);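 note: 0% = growth of vehicle-only control cultures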; details: S. cerevisiae CLN2oe strain, hits give high values
Method in brief: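 Values reflect how much compound exposure reduced yeast growth, referenced to vehicle-exposed cells. Assay organism is a strain with a defined genetic change affecting cell-cycle control.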

[16] = NCI Yeast Anticancer Drug Screen. Data for the sgs1 strain (AID 173);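 note: 0% = growth of vehicle-only control cultures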; details: S. cerevisiae sgs1 mutant, hits give high values
Method in brief: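 Treat defined-mutant yeast with compound; measure growth; calculate inhibition relative to vehicle-treated cells.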

[17] = at 5.0 µM (retest, dose inferred, filed as 0.5)
[18] = at 50.0 µM (retest, dose inferred, filed as 5.0)

Measured: growth inhibition

CCCCCCCCCCCCCCCCCCN(C)C(COC)COP(=O)([O-])OCC[N+](C)(C)C (stereo unspecified)
inactive: [1]; at 1.2 µM -58% | [1]; at 3.7 µM -67% | [2]; at 1.2 µM -34% | [2]; at 3.7 µM -56% | [3]; at 1.2 µM -33% | [3]; at 3.7 µM 63% | [4]; at 1.2 µM 14% | [4]; at 3.7 µM 8% | [5]; at 1.2 µM -24% | [5]; at 3.7 µM -11% | [5]; [17] 1% | [6]; at 1.2 µM -48% | [6]; at 3.7 µM -46% | [6]; [17] 12% | [6]; at 50.0 µM 23.9% | [7]; at 1.2 µM -69% | [7]; at 3.7 µM -78% | [8]; [17] 3% | [8]; [18] 2% | [9]; [17] 13% | [9]; [18] -70% | [9]; at 50.0 µM 8.85% | [10]; at 1.2 µM -23% | [10]; at 3.7 µM -40% | [10]; [17] 14% | [10]; [18] 10% | [11]; at 1.2 µM -41% | [11]; at 3.7 µM -55% | [12]; at 1.2 µM -34% | [12]; at 3.7 µM -54% | [13]; [17] 16% | [13]; at 50.0 µM 50% | [14]; at 1.2 µM -64% | [14]; at 3.7 µM -24%
active: [1]; at 11.0 µM 95% | [1]; at 33.0 µM 97% | [1]; at 100.0 µM 97% | [2]; at 11.0 µM 98% | [2]; at 33.0 µM 99% | [2]; at 100.0 µM 98% | [3]; at 11.0 µM 97% | [3]; at 33.0 µM 98% | [3]; at 100.0 µM 98% | [4]; at 11.0 µM 98% | [4]; at 33.0 µM 99% | [4]; at 100.0 µM 98% | [5]; at 11.0 µM 97% | [5]; at 33.0 µM 98% | [5]; [18] 98% | [5]; at 50.0 µM 73.6% | [5]; at 100.0 µM 98% | [6]; at 11.0 µM 97% | [6]; at 33.0 µM 98% | [6]; [18] 99% | [6]; at 100.0 µM 98% | [7]; at 11.0 µM 96% | [7]; at 33.0 µM 98% | [7]; at 100.0 µM 97% | [8]; at 50.0 µM 85.8% | [10]; at 11.0 µM 98% | [10]; at 33.0 µM 98% | [10]; at 50.0 µM 85.2% | [10]; at 100.0 µM 98% | [11]; at 11.0 µM 97% | [11]; at 33.0 µM 98% | [11]; at 100.0 µM 98% | [12]; at 11.0 µM 97% | [12]; at 33.0 µM 98% | [12]; at 100.0 µM 98% | [13]; [18] 98% | [14]; at 11.0 µM 97% | [14]; at 33.0 µM 98% | [14]; at 100.0 µM 98%

O=C1c2ccccc2C(=O)c2c(O)c(NCCNCCO)cc(O)c21
inactive: [1]; at 1.2 µM -31% | [1]; at 3.7 µM -13% | [1]; at 11.0 µM 6% | [2]; at 1.2 µM 1% | [2]; at 3.7 µM -1% | [2]; at 11.0 µM 9% | [3]; at 1.2 µM -4% | [3]; at 3.7 µM 8% | [3]; at 11.0 µM 2% | [3]; at 33.0 µM 16% | [4]; at 1.2 µM 0% | [4]; at 3.7 µM 4% | [4]; at 11.0 µM 36% | [5]; at 1.2 µM -9% | [5]; at 3.7 µM -1% | [5]; [17] 19% | [5]; at 11.0 µM 21% | [6]; at 1.2 µM -3% | [6]; at 3.7 µM -12% | [6]; [17] 23% | [6]; at 11.0 µM 11% | [8]; [17] 35% | [15]; at 1.2 µM 21% | [15]; at 3.7 µM 33% | [15]; at 11.0 µM 29% | [9]; [17] 11% | [9]; [18] 57% | [9]; at 50.0 µM 65.5% | [10]; at 1.2 µM 13% | [10]; at 3.7 µM 21% | [10]; [17] 39% | [10]; at 11.0 µM 45% | [11]; at 1.2 µM -16% | [11]; at 3.7 µM -4% | [12]; at 1.2 µM -23% | [12]; at 3.7 µM -13% | [12]; at 11.0 µM 44% | [16]; at 1.2 µM -4% | [16]; at 3.7 µM 12% | [16]; at 11.0 µM 48% | [13]; [17] 58% | [14]; at 1.2 µM -13% | [14]; at 3.7 µM -3% | [14]; at 11.0 µM 20%
active: [1]; at 33.0 µM 88% | [1]; at 100.0 µM 92% | [2]; at 33.0 µM 71% | [2]; at 100.0 µM 83% | [3]; at 100.0 µM 92% | [4]; at 33.0 µM 91% | [4]; at 100.0 µM 96% | [5]; at 33.0 µM 89% | [5]; [18] 93% | [5]; at 50.0 µM 87.3% | [5]; at 100.0 µM 94% | [6]; at 33.0 µM 84% | [6]; [18] 96% | [6]; at 50.0 µM 87.2% | [6]; at 100.0 µM 86% | [8]; [18] 97% | [8]; at 50.0 µM 85.2% | [15]; at 33.0 µM 82% | [15]; at 100.0 µM 93% | [10]; at 33.0 µM 90% | [10]; [18] 97% | [10]; at 50.0 µM 70.7% | [10]; at 100.0 µM 91% | [11]; at 11.0 µM 73% | [11]; at 33.0 µM 81% | [11]; at 100.0 µM 93% | [12]; at 33.0 µM 91% | [12]; at 100.0 µM 94% | [16]; at 33.0 µM 93% | [16]; at 100.0 µM 94% | [13]; [18] 95% | [13]; at 50.0 µM 90.3% | [14]; at 33.0 µM 89% | [14]; at 100.0 µM 94%
